Compounds with a hit are over-represented: about 7.7% of the library has one in this group of screens.
HCMV antiviral = inhibitors of human cytomegalovirus; HFF cells, HCMV-luciferase reporter, 72 h; hits give low values; activity change, negative = inhibition, % at 57.5 µM; actives 4.5% (n = 410,000); in the data active = activity change below about -60%; inconclusive = no clear call, values can overlap the other calls; inactive = above about -39%
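Cell-based, HFFs, 1000 cells/well, 16 h 37C; cpds in DMSO + HCMV-luc, MOI 1 PFU/cell; 72 h 37C; OneGlo luminescence after 5 min RT; norm. to buffer vs Salinomycin 10uM.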
Sm TGR block = blocks Schistosoma mansoni thioredoxin glutathione reductase | purified TGR, DTNB reduction, TNB absorbance 405 nm | Potency, µM (titrated, usually from 114 µM), without a hit: at the highest dose activity change, negative = inhibition, actives largely listed as inhibitors | actives 3% (n = 360,000) | AID 485364; note: potency is the fitted concentration of half-maximal effect; nearly all actives have a fitted effect of over 60% in size
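First, TGR (20 nM dispensed) and NADPH were mixed with compound. Second, a 15 min room-temperature incubation followed. Third, further NADPH and then DTNB were added to start the reaction. Finally, TNB absorbance was monitored kinetically.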
TbPYK inhibitor = blocks Trypanosoma brucei pyruvate kinase. Q57TT1. TbPYK enzyme, Kinase-Glo Plus ATP luminescence, 45 min. Potency, µM (top dose mostly 76.8 µM), without a hit: top-dose activity, negative = inhibition, usual class: inhibitors. actives 0.12% (n = 410,000); note: potency is the fitted concentration of half-maximal effect; nearly all actives have a fitted effect of over 50% in size
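Readout: single end-point luminescence (Kinase-Glo Plus, 10 min). Reaction conditions were TbPYK/substrate plus 130 uM ADP, 45 min at RT, pH 7.2 TEA buffer. No-enzyme wells served as controls, and data were normalized before concentration-response fitting.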
FBPA Giardia inh = Giardia lamblia aldolase inhibition; A8B2U2; purified Giardia FBPA; Potency, µM (titrated, usually from 59.6 µM), without a hit: at the top dose activity, negative = inhibition, usual class: inhibitors; actives 0.71% (n = 290,000); note: potency is the fitted concentration of half-maximal effect; nearly all actives have a fitted effect of over 55% in size
Target sequence (A8B2U2 whole entry, looked up): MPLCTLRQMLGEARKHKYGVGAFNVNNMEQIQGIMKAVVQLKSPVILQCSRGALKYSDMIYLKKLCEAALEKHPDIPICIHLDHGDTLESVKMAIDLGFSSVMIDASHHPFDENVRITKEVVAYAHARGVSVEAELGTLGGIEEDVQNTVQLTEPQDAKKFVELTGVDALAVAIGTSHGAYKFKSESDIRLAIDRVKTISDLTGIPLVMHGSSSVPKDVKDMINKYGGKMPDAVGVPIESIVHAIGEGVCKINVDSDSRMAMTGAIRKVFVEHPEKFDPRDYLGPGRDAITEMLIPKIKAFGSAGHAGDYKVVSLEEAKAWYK
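Giardia FBPA (40 nM reagent) was preincubated 10 min at RT with compound (up to 57.5 uM final), then substrate plus GAPDH/TPI/NAD/arsenate coupling system with diaphorase/resazurin was added; resorufin fluorescence (525/598 nm) was read after 20 min.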
FMDV antiviral = foot and mouth disease virus antiviral activity. FMDV antiviral cell-based qHTS. Potency, µM (titrated, usually from 57.9 µM), without a hit: at the top dose activity change, negative = inhibition, usual class: inhibitors. actives 1.2% (n = 410,000). AID 1159524; calls by dose curve; tested in HEK293T cells; note: read-out not given here; potency is the fitted concentration of half-maximal effect; nearly all actives have a fitted effect of over 45% in size
RE007 growth inh = less growth of the S. pombe RE007 Vpr strain; Potency, µM (highest dose often 92.2 µM), without a hit: at the highest dose activity change, negative = less growth, actives largely listed as inhibitors; S. pombe RE007 Vpr strain, BacTiter-Glo ATP luminescence, 24 h; actives 0.21% (n = 360,000); active = well fitted falling curve with a large enough effect; inconclusive = small, poorly fitted or top-dose-only effect; inactive = no such curve, though single readings can be large or run the other way; note: potency is the fitted concentration of half-maximal effect; nearly all actives have a fitted effect of over 50% in size
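Fission yeast strain RE007, carrying one chromosomally integrated HIV-1 vpr copy, was seeded at OD 0.01 in PMG+AL medium with 23 nL pinned compound. After 24 h at 30 °C and 99% humidity, viability was read by BacTiter-Glo luminescence.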
* hit, by the source's call; ? = inconclusive; . = not tested or not shown; + = active, no number; [ ] = dose if it differs, or a comment. Unless noted, calls come from the whole dose curve; as a rule, active = well fitted curve in the direction sought with a large enough effect; inconclusive = small, poorly fitted or top-dose-only effect, or another doubt; inactive = no such curve, though single readings can be large; an effect the other way counts as inactive or inconclusive. % is set by controls: 0 for no effect and ±100 for the full control effect.

SMILES	HCMV antiviral	Sm TGR block	TbPYK inhibitor	FBPA Giardia inh	FMDV antiviral	RE007 growth inh
O=C(Nc1ccc(Nc2ccccc2)cc1)c1ccco1	-63.7*	-7.3%	-17.7%	-6.9%	30.6%	?
CCC(Oc1ccc(F)cc1)C(=O)Nc1nc(-c2ccc(F)cc2)ns1 (stereo unspecified)	-97.5*	42.2%	-3.9%	.	-19.2%	.
Cc1ccccc1-c1nc(CS(=O)CC(=O)NCc2ccccc2)c(C)o1 (stereo unspecified)	-0.2	22.4µM*	0.1%	7.6%	25.6%	8.2%
COc1ccc(-c2cc(C(F)(F)F)nc(S(=O)(=O)CCCC(=O)Nc3cc(C)on3)n2)cc1OC	47.0	?	-6.6%	-1.9%	12.6µM*	0.8%
O=C(NNc1cc(Br)c(O)c(Br)c1)c1ccccc1	?	17.8µM*	-16.3%	?	-21.1%	?
C[C@]1(OC(=O)/C=C\c2ccccc2)C[C@@H](O)[C@@]2(O)C=CO[C@@H](O[C@H]3O[C@@H](CO)[C@@H](O)[C@@H](O)[C@@H]3O)[C@H]21	.	.	.	0.2%[21.7 µM]	.	.
COc1ccc(CNC(=O)c2cnc3sc(N4CCOCC4)nn3c2=O)cc1	20.0	-12.4%	3.2%	.	-12.1%	.
N#CC(C#N)=C1C=CC=CN1/C(=C\c1ccco1)C(=O)c1ccc(Br)cc1	-96.6*	2.24µM*	?	-15.0%	10µM*	-10.9%
COc1cc(OC)c(NC(=O)c2ccc3nc(C(C)C)oc3c2)cc1Cl	-29.8	0.9%	6.2%	.	12.6µM*	.
Cc1onc(-c2c(F)cccc2Cl)c1C(=O)Nc1nnc(C(F)(F)F)s1	-98.0*	2.1%	1.9%	.	?	22.3%
COC(=O)[C@]1(C#N)[C@H](C)C(=O)N(Cc2ccccc2)[C@@H]1/C=C/c1ccccc1	-9.6	.	.	.	.	.
CC(COc1ccc(/C=C/c2ccccc2)cc1)[N+](C)(C)C (stereo unspecified)	-96.5*	-20.2%	-5.1%	1.3%	-6.3%	-12.5%[18.4 µM]
COCCCNS(=O)(=O)c1ccc(N2CCCCS2(=O)=O)cc1	-15.7	5.1%	1.9%	.	-16.6%	.
O=C(c1ccncc1)N1CCN(c2cc(-c3ccccc3)nc3cc(-c4cccc(Cl)c4)nn23)CC1	6.0	.	-2.7%	.	28.2µM*	24.7%
COC(=O)NC(/C(C(=O)OC)=C(\C)NCc1ccccc1)c1ccc(F)cc1 (stereo unspecified)	.	.	.	-14.2%[12.9 µM]	.	.
CC1(C)Cc2c(c(-c3ccco3)[nH]c(=O)c2C#N)CS1	6.3	31.6µM*	-4.3%	17.7µM*	-7.7%	-26.9%
Cc1cc(C)c2c(=O)c3c(oc2c1)C(=O)N(Cc1ccc(F)cc1)C3c1cccc(O)c1 (stereo unspecified)	-65.6*	1.3%	-12.0%	.	-10.9%	.
Clc1ccc(C2Nc3cccc4cccc(c34)N2)c(Cl)c1	-17.9	.	-2.1%	.	-13.7%	-16.6%
O=C(Nc1ccc(F)c(Cl)c1)Nc1c[nH]c(=O)[nH]c1=O	14.6	5.0%	-4.5%	.	-21.5%	.
COc1ccccc1N1CCN(C(=O)C(C)N(c2ccc(C)c(C)c2)S(C)(=O)=O)CC1 (stereo unspecified)	-15.1	0.3%	1.2%	1.2%	35.5µM*	-2.5%
CC(C)C1NC(=O)[C@H](CCCCN)NC(=O)[C@@H](Cc2c[nH]c3ccccc23)NC(=O)[C@H](Cc2ccc(O)cc2)NC(=O)[C@H](C)N(C)C(=O)[C@H](Cc2ccccc2)NC1=O (stereo partly specified)	.	.	.	-1.0%	.	.
O=Nc1ccc2oc(=O)ccc2c1	.	.	.	-4.5%	.	.
CCC(OC(=O)C(C)N1C(=O)C(=O)c2ccccc21)C(=O)Nc1ccccc1OC (stereo unspecified)	8.3	1.7%	0.0%	-19.3%	-4.4%	-5.8%
CC(=O)N1c2ccc(S(=O)(=O)NCC3CCC(C(=O)Nc4ccc(C)cc4)CC3)cc2CC1C (stereo unspecified)	-23.2	9.5%	-1.9%	.	?	.
Cc1ccc(S(=O)(=O)N2CCOCC2)cc1C(=O)Nc1ccc(N2CCCCCC2)cc1	-64.4*	1.0%	-11.6%	.	-12.6%	0.3%
SMILES	HCMV antiviral	Sm TGR block	TbPYK inhibitor	FBPA Giardia inh	FMDV antiviral	RE007 growth inh
CCc1ccc(NC(=O)CN(C)S(=O)(=O)c2ccc3c(c2)c(=O)n(C)c(=O)n3C)cc1	-14.6	10.6%	-1.5%	.	-22.0%	.
CC1C(=O)N(Cc2cn(CCC3OCCCO3)nn2)CCS(=O)(=O)N1Cc1ccc(-c2ccc(Cl)c(Cl)c2)cc1 (stereo unspecified)	-92.3*	.	4.4%	.	?	5.5%
O=C(CN1C(=O)CN=C(c2ccccc2)c2ccccc21)NCc1ccco1	-38.6	39.8µM*	-2.4%	22.2%	21.3%	11.9%
Cc1cccn2c(=O)c3cc(C#N)c(=NC(=O)c4ccccc4)n(Cc4ccco4)c3nc12	1.1	.	?	.	-29.2%	-7.4%
Cc1cccn2c(=O)cc(COc3ccc(NC(=O)c4cccc(F)c4)cc3)nc12	-12.0	-0.7%	4.5%	.	-11.1%	.
CCCC1=C/C(=C/c2ccc(-c3ccccc3OC)o2)C(=O)O1	-33.2	22.4µM*	-13.9%	-3.1%	-11.0%	.
O=C(NNc1c(F)c(F)cc(F)c1F)c1ccco1	-15.6	.	3.0%	.	-15.1%	4.8%
O=C(NCc1ccc(F)cc1)C(=O)NCC(c1ccco1)S(=O)(=O)c1cccs1 (stereo unspecified)	12.8	7.94µM*	-1.4%	.	-19.6%	.
COc1ccc([C@@H]2CNC(=O)C2)cc1OC1CCCC1	.	.	-5.1%[33.2 µM]	0.1%	-0.4%	.
CCOC(=O)c1c(-c2ccc(Br)cc2)csc1NC(=O)c1ccc(C(C)(C)C)cc1	40.1	-4.3%	-1.2%	.	-9.8%	.
CCCCC(=O)OCC(=O)N1N=C(c2c[nH]c3ccccc23)C(O)C1c1ccc(OC)cc1 (stereo unspecified)	-60.8*	-11.4%	-12.4%	0.3%	-36.9%	6.9%
CN(C(=O)CSc1nc(C2CCCC2)nc2c1c(=O)n(C)c(=O)n2C)c1ccccc1	-36.4	3.8%	1.4%	.	?	.
Cc1cc(C)c2c(=O)cc(C(=O)Nc3ccccc3C(F)(F)F)oc2c1	-5.0	1.2%	11.0%	.	-18.0%	.
O=Cc1ccc(B(O)O)cc1	.	.	.	5.9%	.	.
CN1c2ccccc2C(C)(C)C12CC(c1ccc(S(=O)(=O)N3CCCCC3)cc1)=NO2 (stereo unspecified)	-70.3*	1.3%	2.9%	-2.9%	3.7%	1.0%

Screens: PubChem, National Center for Advancing Translational Sciences (NCATS)
